Results filed as inconclusive are left out. Active and inactive are the calls of the source. Calls follow the shape of the dose curve; as a rule, active = well fitted curve in the direction sought with a large enough effect; inconclusive = small, poorly fitted or top-dose-only effect, or another doubt; inactive = no such curve, though single readings can be large or run the other way.

The experiment in a line: Cytometric Cell-Based qHTS for Inhibitors of the mTORC1 Signaling Pathway in MEF (Tsc2-/-, p53-/-) Cells (AID 2660).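 Also: Tsc2 and p53 null MEFs carrying empty vector with compound for 24 h; percent of cells above a phospho-rpS6 to PI ratio cutoff in each well.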 The note with it: mTORC1 pathway cytometry; series mostly up to 38.3 µM. The gist of the method:
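Cells are plated, treated with compound for 24 hrs at 37 degree Celsius, then fixed, blocked and immunostained for phospho-rpS6 Ser235/236. Propidium iodide counterstain follows. Per-well % positive cells is derived from the PI-normalized phospho-S6 signal.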
(Quantitative high-throughput screening tests each substance at several concentrations.)
Regarding `O=C(O)C1CN(CCCP(=O)(O)O)CCN1` (stereo not drawn), the compound was classed as inactive.
As for `CCCC(=O)NCCc1c2n(c3ccc(OC)cc13)CCCc1ccccc1-2`, the entry is “inactive”; as for `CN(C)C(=O)/N=N/C(=O)N(C)C`, “inactive”.
Take `C[C@H]1CC2C3CCC4=CC(=O)C=C[C@]4(C)[C@@]3(Cl)[C@@H](O)C[C@]2(C)[C@@]1(O)C(=O)CO` (stereo partly drawn): the call was inactive.
In the case of `OC[C@H]1O[C@H](n2cnc3c(N[C@H]4CCC[C@@H]4O)ncnc32)[C@H](O)[C@@H]1O` it was “inactive”; in that of `Cc1cccc(C)c1OCC(N)C(C)C` (stereo not drawn), “inactive”; in that of `N[C@H](C(=O)O)[C@H](Cc1ccccc1)C(=O)O`, “inactive”.
As for `O=c1onc2cnc3ccccc3n12`, the entry is “inactive”; as for `C=CCn1c(=O)c2c(nc(-c3ccc(S(=O)(=O)O)cc3)n2C)n(C)c1=O`, “inactive”.
As for `O=C(O)c1cccnc1C(=O)O`, the entry is “inactive”.
In the case of `Cc1nc(N=Nc2cc(S(=O)(=O)O)c3cc([N+](=O)[O-])cc(S(=O)(=O)O)c3c2)c(COP(=O)(O)O)c(C=O)c1O`, the outcome was inactive.
With `Cn1c(=O)c2[nH]c(C3CCCC3)nc2n(C)c1=O`, the result was inactive.
In the case of `C[C@@]1(C2CCCC2)Cc2cc(OCC(=O)O)c(Cl)c(Cl)c2C1=O` it was “inactive”.
In the case of `N=C(N)SCCN` it was “inactive”.
In the case of `COc1ccc(-c2ccc(N)[n+](CCCC(=O)O)n2)cc1` it was “inactive”; in that of `CC(N)(Cc1ccc(O)c(O)c1)C(=O)O` (stereo not drawn), “inactive”.
As for `C=C1C[C@@]23CC[C@H]4[C@@](C)(CCC[C@@]4(C)C(=O)OC4OC(CO)C(O)C(O)C4O)[C@@H]2CC[C@]1(OC1OC(CO)C(O)C(O)C1OC1OC(CO)C(O)C(O)C1O)C3` (stereo partly drawn), the call was inactive.
Regarding `NCCC1CCCC(CCN)N1` (stereo not drawn), the outcome was inactive.
As for `C[C@]12C=CC(=O)C=C1CC[C@@H]1C2=CC[C@]2(C)[C@@H](C(=O)CN3CCN(c4cc(N5CCCC5)nc(N5CCCC5)n4)CC3)CC[C@@H]12`, the entry is “inactive”.
As for `O=c1[nH]c(=O)c2nc3ccccc3nc2[nH]1`, the entry is “inactive”; as for `CCCn1c(=O)c2c(ncn2C)n(CCC)c1=O`, “inactive”.
In the case of `CC(=O)NNC(=O)N1Cc2ccccc2Oc2ccc(Cl)cc21` it was “inactive”.
With `CCSC(=N)N`, the result was inactive.
For the compound `CCc1ccc2c(-c3cccc(Cl)c3)nc(=O)n(CC)c2n1`, the result was inactive.
As for `O=C(O)C1=CC(=C(c2ccc(O)c(C(=O)O)c2)c2ccc(O)c(C(=O)O)c2)C=CC1=O`, the entry is “inactive”.
As for `Brc1c(Br)c(Br)c2[nH]cnc2c1Br`, the entry is “inactive”; as for `NC(Cc1cccc(-c2ccccc2CP(=O)(O)O)c1)C(=O)O` (stereo not drawn), “inactive”.
In the case of `COC(=O)C(C)(N)Cc1ccc(O)cc1` (stereo not drawn) it was “inactive”; in that of `C=CC1(C)CC(=O)C2(O)C(C)(O1)C(OC(C)=O)C(O)C1C(C)(C)CCC(O)C12C` (stereo not drawn), “inactive”; in that of `NCCCCN`, “inactive”.
Regarding `C[C@@H](NCCc1ccc(O)cc1)[C@@H](O)c1ccc(O)cc1`, the compound was classed as inactive.
As for `NC1C=CC=C(C(=O)O)C1` (stereo not drawn), the compound was called inactive.
As for `CCCN(CCc1ccccc1)C1CCc2c(O)cccc2C1` (stereo not drawn), the entry is “inactive”; as for `CC1C(=O)N(C)C(=O)c2nc[nH]c21` (stereo not drawn), “inactive”.
For the compound `c1ccc(C(NCc2cccnc2)(c2ccccc2)c2ccccc2)cc1`, the compound was called inactive.
In the case of `CN(C)CCCc1cc(C(=O)Nc2ccc(-c3ccncc3)cc2)ccc1O` it was “inactive”; in that of `O=C(O)Cc1ccc(O)c(O)c1`, “inactive”.
In the case of `CC1CCN=C(N)S1` (stereo not drawn) it was “inactive”.

(Values after PubChem BioAssay (NCATS).)
